In PubChem BioAssay AID651812 (National Center for Advancing Translational Sciences (NCATS), 2012) one finds Potency data, which are given here for 36 molecules.

The campaign covered roughly 2,100 compounds. About 650 (31%) were called active. Inconclusive results (about 16%) are left out. Calls come from the whole dose curve; as a rule, active = well fitted inhibition curve with a large enough effect; inconclusive = small, poorly fitted or top-dose-only effect; inactive = flat fitted curve, though single readings scatter. The list shows a part of the results.
Potency is the fitted concentration of half-maximal effect.

This assay is described as follows: qHTS for inhibitors of Vif-A3G interactions: Cherry picks. Note: nearly all actives have a fitted effect of over 80% in size. The following applies: HeLa A3G-eYFP + Vif (tagged APOBEC3G with the HIV-1 protein that degrades it), 24 h; Potency: eYFP fluorescence increase; series mostly up to 36.9 µM. From the text:
The recent discovery and characterization of host restriction factors, which provide a potent defense to invading retroviruses, has provided new targets for antiviral drug development. APOBEC3G (A3G) and APOBEC3F (A3F) are potent cytidine deaminases that block HIV-1 replication; HIV-1 expresses the Vif protein, which counteracts A3G and A3F by binding to them and inducing their proteasomal degradation. The Vif-A3G and Vif-A3F interactions provide two potential targets for development of small molecules which can interfere with the ability of Vif to degrade A3G or A3F. […] To identify inhibitors that can interfere with Vif mediated degradation of A3G and A3F, we have developed Hela cell lines that stably express A3G or A3F tagged with eYFP at the C-terminal end (A3G-eYFP or A3F-eYFP, respectively) and Vif. In the absence of an inhibitor, Vif induces degradation of A3G-eYFP and A3F-eYFP, and the cells are not fluorescent. In the presence of an inhibitor, it is expected that Vif will be unable to degrade A3G-eYFP and/or A3F-eYFP, resulting in an increase in yellow fluorescence. In this assay, Vif A3G was screened against the cherry picks ordered from the MLSMR. NIH Chemical Genomics Center [NCGC] NIH Molecular Libraries Probe Centers Network [MLPCN] MLPCN Grant: MH093245 Assay Submitter (PI): Vinay Pathak, National Cancer Institute
A3G-Vif cells were harvested from T225 flask and resuspended in phenol free OPTI-MEM medium with 5% FBS. Then 5 uL of 140,000 cells/mL resuspended cells was dispensed into each well of low base Aurora COC 1,536-well plates (black walled, clear bottom) using a Multidrop Combi dispenser. After overnight culture at 37 deg C with 5% CO2, a total of 23 nL of compounds at 5 selected concentrations from the NPC or positive control (2 mM stock of MG132) in DMSO was transferred to each well of the assay plate using a pintool (Kalypsys, San Diego, CA), and the plates were further incubated at 37 deg C with 5% CO2 for 24 hours. After that, the plates were measured on Acumen Explorer (TTP Lab Tech). The fluorescence was detected by 488 nm/Ex and […].
Turning to `O=C1NC(=O)N(c2ccc3c(c2)OCO3)C(=O)/C1=C/c1ccc(N2CCCCC2)o1`, the Potency was 23.1 µM (active). The figure for `CN1/C(=C\C=C2C(=O)NC(=O)NC2=O)C(C)(C)c2ccccc21` is 4.61 µM (active); for `CC1=CC(=Cc2sc3ccccc3[n+]2C)C=C(C)O1` it is 6.51 µM (active). For `CC(=O)OC1C2(CC3N4C(=O)C5(CO)SSC4(CC31O)C(=O)N5C)OC(C)C(C)(C)C2=O` (stereo unspecified), the Potency entry was “inactive”. The entry for `Cc1cccc(N2C(=O)NC(=O)/C(=C\C=C\c3ccco3)C2=O)c1` is “inactive”; for `Cc1cc(C)cc(N2C(=O)NC(=O)/C(=C\C=C\c3ccco3)C2=O)c1` it is “inactive”. Then `O=c1c2ccccc2nc(/C=C/c2ccc([N+](=O)[O-])o2)n1-c1ccc(O)cc1`, with 15.8 µM (active); and `Cc1cc(N(CCCl)CCCl)ccc1C=Cc1ccncn1`, with 23.1 µM (active); and `CCN(CC)c1ccc(C=C2C(=O)N(C)C(=S)N(C)C2=O)o1`, with 14 µM (active). Then `C=CCn1c(O)c(C(C)=Nc2ccc(N(CC)CC)cc2)c(=O)[nH]c1=O`, with “inactive”; and `Cc1cc(/C=C2\C(=O)NC(=O)N(c3ccc(Br)cc3)C2=O)c(C)n1C`, with “inactive”; and `Cc1cccc(-n2c(O)c(/C=C/C=Nc3ccccc3)c(=O)[nH]c2=O)c1`, with 5.17 µM (active).

For `COc1ccc(-n2c(/C=C/c3ccc(O)c(OC)c3)nc3ccccc3c2=O)cc1`, the Potency is 23.1 µM (active). The figure for `CCCCNC(=O)/C(C#N)=c1\s/c(=C\c2ccccc2OC(F)F)c(=O)n1CCCOC` is 16.4 µM (active). In the case of `O=c1c2ccccc2nc(/C=C/c2ccccc2O)n1-c1ccc(Br)cc1`, the Potency is 20.6 µM (active). Consider `COc1ccc(-n2cnc3cc(C(=O)N4CCC5(CC4)OCCO5)ccc32)cc1`, for which the Potency result was “inactive”. The figure for `Cc1ccc(CNC(=O)c2ccccc2NC(=O)c2nsc3ccccc23)cc1` is 20.6 µM (active); for `N#CC1=C(N)Oc2c(c(=O)sc3ccccc23)C1c1cccnc1` (stereo unspecified) it is “inactive”. Then `CCN(CC)c1ccc(N=Cc2c(O)n(CCC3=CCCCC3)c(=O)[nH]c2=O)cc1`, with 3.66 µM (active); and `COC(=O)C1=C(C)N(Cc2ccco2)C(=O)/C1=C\c1ccc(N(C)C)cc1`, with 13 µM (active). As for `CCC(C)N1C(=O)/C(=C\c2ccc(N3CCCCCC3)cc2)C(=O)NC1=S` (stereo unspecified), the Potency entry was “inactive”. In the case of `O=c1[nH]c(CN2CC=C(c3ccccc3)CC2)nc2scc(-c3ccccc3)c12`, the Potency is 23.1 µM (active).

Turning to `Cc1cccc(-n2c(/C=C/c3c(C)[nH]c4ccccc34)nc3ccccc3c2=O)c1`, the Potency is 16.4 µM (active). Then `COCCCn1c(=O)/c(=C\c2ccccc2OC(F)F)s/c1=C(/C#N)C(=O)NCCOC`, with 20.6 µM (active). Take `COc1cc2c(cc1O)[C@@H]1Cc3ccc(OC)c(O)c3CN1CC2`: the Potency result was “inactive”. Then `O=C1/C(=C/c2ccc3c(c2)OCO3)SC(=S)N1CCC(=O)N(CCO)c1ccccc1`, with 23.1 µM (active); and `CCN1C(=O)/C(=C/c2ccc(N(CC)CC)cc2OC)C(=O)NC1=S`, with “inactive”; and `CC(C)CCCn1c(O)c(/C=C2/C=CC=N2)c(=O)[nH]c1=O`, with 23.1 µM (active). Then `CCN(CC)c1ccc(/C=C2\C(=O)NC(=S)N(C)C2=O)o1`, with 12.5 µM (active); and `O=[N+]([O-])c1ccc(N2CCOCC2)c2c1no[n+]2[O-]`, with “inactive”. Then `C=C1C(=O)OC2C1CCC(C)C1(O)C=CC(=O)C21C` (stereo unspecified), with “inactive”; and `CCS(=O)(=O)N1N=C(c2cccc(NS(C)(=O)=O)c2)CC1c1ccccc1` (stereo unspecified), with 18.4 µM (active). Take `O=c1nc(/C=C/c2ccc(Cl)cc2Cl)cc(C(F)(F)F)[nH]1`: the Potency result was “inactive”. Then `Cc1cc(N2CCCC2)ccc1C=C(C#N)C#N`, with 7.31 µM (active).

As to `CC(=O)O[C@@]12CO[C@@H]1C[C@H](OC1OCC(O)C(O)C1O)[C@@]1(C)C(=O)[C@H](O)C3=C(C)[C@@H](OC(=O)[C@H](O)[C@@H](NC(=O)c4ccccc4)c4ccccc4)C[C@@](O)([C@@H](OC(=O)c4ccccc4)C12)C3(C)C` (stereo partly specified), the Potency entry is “inactive”. The figure for `CN1C(=O)C(=Cc2ccc(N3CCOCC3)o2)C(=O)N(C)C1=S` is 20.6 µM (active).
